Measurements taken from PubChem BioAssay (NCI).
About 83,000 compounds went through this panel and 20% of them were active in at least one assay; those are over-represented in the sample as a whole.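 Single-dose data. Exposure time 48 hours. Values below 10 considered active.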 Unmarked numbers belong to inactive results. The source made the active and inactive calls.

Assays:
Experiment in all cases: NCI-60 one-dose screen, 48 h (100 = growth as untreated, 0 = no growth, -100 = all killed)
Settings in all cases: 10 µM unless noted
NCI-H23 lung = tested on: NCI-H23 lung
NCI-H226 lung = tested on: NCI-H226 lung
NCI-H322M lung = tested on: NCI-H322M lung
HOP-62 NSCLC = tested on: HOP-62 NSCLC
NCI-H460 lung = tested on: NCI-H460 lung
HOP-92 NSCLC = tested on: HOP-92 NSCLC
786-0 renal = tested on: 786-0 renal
COLO 205 colon = tested on: COLO 205 colon
DU-145 prostate = tested on: DU-145 prostate
K-562 leukemia = tested on: K-562 leukemia
MALME-3M melanoma = tested on: MALME-3M melanoma
MDA-MB-231 breast = tested on: MDA-MB-231 breast
RXF 393 renal = tested on: RXF 393 renal
SF-268 CNS = tested on: SF-268 CNS
SF-295 CNS = tested on: SF-295 CNS
SF-539 CNS = tested on: SF-539 CNS
M14 melanoma = tested on: M14 melanoma
UACC-257 melanoma = tested on: UACC-257 melanoma
A549/ATCC NSCLC = tested on: A549/ATCC NSCLC

SMILES | growth (NCI-H23 lung) | growth (NCI-H226 lung) | growth (NCI-H322M lung) | growth (HOP-62 NSCLC) | growth (NCI-H460 lung) | growth (HOP-92 NSCLC) | growth (786-0 renal) | growth (COLO 205 colon) | growth (DU-145 prostate) | growth (K-562 leukemia) | growth (MALME-3M melanoma) | growth (MDA-MB-231 breast) | growth (RXF 393 renal) | growth (SF-268 CNS) | growth (SF-295 CNS) | growth (SF-539 CNS) | growth (M14 melanoma) | growth (UACC-257 melanoma) | growth (A549/ATCC NSCLC)
COc1ccc(/C=N/NC(N)=S)c(OC)n1 | 108% | 85.7% | 104% | 116% | 106% | 113% | 104% | 111% | 113% | 89.5% | 103% | 110% | 94.4% | 109% | 106% | 100% | 104% |  | 
Cc1cc2nc(CN)[nH]c2cc1C | 103% | 105% | 107% | 98.9% | 103% | 84% | 97.4% | 104% | 106% | 102% | 104% | 117% | 107% | 106% | 98.1% | 106% | 99.9% |  | 
O=[N+]([O-])c1ccc(Sc2nc(Cl)nc(NC3CCCC3)n2)cc1 | -70.2% [100 µM] (active) | -44.4% [100 µM] (active) | -92.2% [100 µM] (active) | -78.9% [100 µM] (active) | -51.1% [100 µM] (active) | -74.7% [100 µM] (active) | -83.5% [100 µM] (active) | -61.5% [100 µM] (active) | -100% [100 µM] (active) | -32.1% [100 µM] (active) | -80.9% [100 µM] (active) | -90.3% [100 µM] (active) | -75.4% [100 µM] (active) | -93% [100 µM] (active) | -93.9% [100 µM] (active) |  | -94.6% [100 µM] (active) |  | 
NNc1ccc(S(N)(=O)=O)cc1 | 90.7% | 93.7% | 110% | 91.2% | 107% | 85.3% | 103% | 105% | 121% | 109% | 104% |  | 105% | 108% | 105% | 98.6% | 101% |  | 
COC(=O)[C@H](Cc1cn(C)cn1)NC(=O)[C@H](CC(C)C)NC(=O)Nc1cc(C(F)(F)F)cc(C(F)(F)F)c1 | -84.5% [100 µM] (active) | -54.7% [100 µM] (active) | -97.8% [100 µM] (active) | -100% [100 µM] (active) | -59.8% [100 µM] (active) | -98.2% [100 µM] (active) | -94.9% [100 µM] (active) | -84.4% [100 µM] (active) | -100% [100 µM] (active) | -65.4% [100 µM] (active) | -93.5% [100 µM] (active) | -94% [100 µM] (active) | -89.3% [100 µM] (active) | -92.8% [100 µM] (active) | -96.5% [100 µM] (active) |  | -95.2% [100 µM] (active) |  | 
N#Cc1ccc(-c2ccc(-c3cccs3)o2)cc1F | 76.9% | 81.8% | 83.3% | 35.7% | 88.1% | 50.5% | 67.2% | 86.2% | 88.1% | 83.7% | 86.6% | 82.2% | 77.2% | 70.7% | 75.5% | 78.1% | 87.7% |  | 
ClCCn1cnc2c(SCc3ccccc3Cl)ncnc21 | 53.1% | 57% | 40.4% | 64% | 2.49% (active) | 62.3% | 33% | 41.7% | 25.4% | 13% | 43% | 66.5% |  | 31.3% | 8.93% (active) | 30.9% |  | 58.7% | 
O=C1OC(/C=C/c2ccccc2)=NC/1=C/c1ccccc1[N+](=O)[O-] | 106% | 93.3% | 84.6% | 91.4% | 103% | 81.2% | 97.6% | 98% | 105% | 106% | 96.9% | 99% | 116% | 99.7% | 97.4% | 89.8% | 99.6% |  | 
COc1ccc(/C=C/c2nc(NCCCN(C)C)c3ccccc3n2)cc1 | 73.6% | 103% | 82.7% | 83.9% | 33.2% | 0.889% (active) | 78% | 85.9% | 96.5% | -75.3% (active) | 25.9% | 18.7% |  | 55% | 65.8% | 47.5% |  | 97.3% | 91.2%
O=C1c2cccc3cccc(c23)C(=O)N1CCCCCCCCCCN1C(=O)c2cccc3cccc(c23)C1=O | 112% | 96.4% | 111% | 104% | 102% | 108% | 109% | 119% | 123% | 103% | 113% | 108% | 96.6% | 100% | 95.3% | 102% | 119% |  | 
FC(F)(F)c1cc(-c2nnc3n2N=C(Cl)CS3)cc(C(F)(F)F)c1 | 93% | 99.8% | 111% | 98.5% | 107% | 102% | 93.5% | 96.5% | 112% | 83.4% | 99% | 112% |  | 115% |  | 109% | 84.6% |  | 
CCCCCCCCCCCCCC | 92.5% | 106% | 105% | 98.2% | 108% | 91.3% | 99.4% | 108% | 135% | 113% | 113% |  | 112% | 120% | 99.2% | 109% | 115% |  | 
O=C(c1ccc(OCCN2CCCCC2)cc1)c1c(-c2ccc(O)cc2)sc2cc(O)ccc12 | 82.5% | 92.3% | 114% | 89.2% | 93.5% | 66.7% | 74.7% |  |  |  | 99.4% | 72.2% | 70.2% | 84.3% | 106% | 98.6% | 93.3% | 92.8% | 91.6%
Cc1cc(Nc2c3ccccc3nc3ccccc23)ccc1NS(C)(=O)=O | 47% | 41.8% | 34.3% | 36.9% | 14.4% | -5.41% (active) | 39.8% | 18.3% | 29.3% | 17.7% | 44.1% | 50% | 35% | 37.5% | 34.4% | 15% | 45.1% |  | 
N=C(N)c1ccc(-c2ccc(-c3ccco3)o2)cc1F | 56.2% | 67.4% | -10.4% (active) | 32.2% | 0.478% (active) | -20% (active) | 4.8% (active) | -93.4% (active) | 31.3% | 1.49% (active) | -68.2% (active) | 9.14% (active) | 34.1% | 19.8% | -27% (active) | 8.28% (active) | -65.9% (active) |  | 
O=C(CC(=O)c1ccccc1F)Nc1ccc([N+](=O)[O-])cc1 | 105% | 86.2% | 91.5% | 114% | 104% | 79.6% | 101% | 105% | 119% | 91.9% | 93.6% | 103% | 103% | 105% | 98% | 93.2% | 100% |  | 
COc1ccc(-c2cc(-c3cc4ccccc4oc3=O)n(-c3ccccc3)n2)cc1 | 79.3% | 75.7% | 78.1% | 55.4% | 95.3% | 67% | -31.5% (active) | 66.3% | 84% | 81.8% | 69.5% | 60.1% |  | 71.1% | 94.7% | 33.8% | 89% |  | 
